The results in this text go back to PubChem BioAssay (NCATS).

Records with an inconclusive call do not appear. Active and inactive are the calls of the source. Calls come from the whole dose curve; as a rule, active = well fitted curve in the direction sought with a large enough effect; inconclusive = small, poorly fitted or top-dose-only effect, or another doubt; inactive = no such curve, though single readings can be large; an effect the other way counts as inactive or inconclusive. Non-standard residues stand in square brackets, D forms with d. Residues, ends and D or L forms follow the SMILES beside them. *: point of attachment. Nva = CCC[C@H](N)C(=O)O; Cbz = O=C(OCc1ccccc1)*

Assay [1] is described as follows: qHTS Screen of the MIPE 4.0 Collection Against Ewings Sarcoma (TC32) (AID 1259256). Note: nearly all actives have a fitted effect of over 45% in size. In outline: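 Viability screen: 48 h incubation at 37C, 95% humidity, 5% CO2 with serially titrated compound, followed by CellTiter-Glo readout.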
The nature of assay [2]: NS1 protein of Zika virus - qHTS assay to identify small molecule inhibitors in human HEK 293 cells (AID 1347053). Note: nearly all actives have a fitted effect of over 55% in size. In a few lines:
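In this cell-based screen, HEK 293 cultures received compound for one hour before Zika MR766 at MOI = 0.5. NS1 was quantified 24 hours later by TR-FRET, normalized to virus-free wells and infected wells.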

Assay [3] can be described thus: qHTS of pediatric cancer cell lines to identify multiple opportunities for drug repurposing: Primary screen for TC32 cells (AID 1347089). Note: nearly all actives have a fitted effect of over 60% in size. In outline:
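Measured quantity: luminescence from CellTiter-Glo, reflecting metabolically active TC32 cells following 48 h of compound. Curves came straight from multi-point titrations, with 8 or 11 points in primary and 11 in confirmatory screening.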
For orientation: Quantitative high-throughput screening tests each substance at several concentrations.

Assay [4] is described as follows: qHTS of pediatric cancer cell lines to identify multiple opportunities for drug repurposing: Primary screen for DAOY cells (AID 1347090). Note: nearly all actives have a fitted effect of over 55% in size. In a few lines: (§1)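 Viability measured as metabolically active cells via CellTiter-Glo luminescence following 48 hours of compound exposure, 11-point dilutions in confirmatory testing. 500-1,000 cells/well plated 5 hours before dosing; controls were DMSO and 2.3 µM bortezomib.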

A short description of assay [5]: qHTS of pediatric cancer cell lines to identify multiple opportunities for drug repurposing: Primary screen for SJ-GBM2 cells (AID 1347091). In outline:
as §1

Assay [6] in a line: qHTS of pediatric cancer cell lines to identify multiple opportunities for drug repurposing: Primary screen for A673 cells (AID 1347092). Note: nearly all actives have a fitted effect of over 45% in size. In a few lines:
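Cells are plated, rested 5 h, dosed by pintool, incubated 48 h, then lysed with CellTiter-Glo and read by luminescence. DMSO is the neutral control; bortezomib at 2.3 uM final is the positive control.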

The nature of assay [7]: qHTS of pediatric cancer cell lines to identify multiple opportunities for drug repurposing: Primary screen for SK-N-MC cells (AID 1347093). In a few lines: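 Metabolically active cells were quantified by ATP-dependent luminescence (CellTiter-Glo, 15 min at room temperature) following 48 h treatment. Cells had been plated at 500-1,000 per well and settled for 5 h beforehand.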

A short description of assay [8]: qHTS of pediatric cancer cell lines to identify multiple opportunities for drug repurposing: Primary screen for BT-37 cells (AID 1347094). In outline: (§2)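 ATP-based luminescence (CellTiter-Glo) quantifies viability after a 48-hour exposure. Compounds are dosed across 8 or 11 final concentrations; DMSO and 2.3 µM bortezomib serve as controls.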
The nature of assay [9]: qHTS of pediatric cancer cell lines to identify multiple opportunities for drug repurposing: Primary screen for NB-EBc1 cells (AID 1347095). In a few lines: as §2
Assay [10] in a line: qHTS of pediatric cancer cell lines to identify multiple opportunities for drug repurposing: Primary screen for Saos-2 cells (AID 1347097). Note: nearly all actives have a fitted effect of over 40% in size. In a few lines:
as §2

Assay [11] in a line: qHTS of pediatric cancer cell lines to identify multiple opportunities for drug repurposing: Primary screen for SK-N-SH cells (AID 1347098). Note: nearly all actives have a fitted effect of over 65% in size. In outline: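 Cells (500-1,000/well) rested 5 h, then received compounds for 48 h; metabolically active cells were measured by CellTiter-Glo luminescence. Final concentrations spanned up to 46 µM (MIPE, 11-point) or 0.59 nM-46 µM (NPC, 8-point) in primary screens, 11-point in follow-ups.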

Assay [12] in a line: qHTS of pediatric cancer cell lines to identify multiple opportunities for drug repurposing: Primary screen for NB1643 cells (AID 1347099). Note: nearly all actives have a fitted effect of over 50% in size. In a few lines: as §2
Assay [13] can be described thus: qHTS of pediatric cancer cell lines to identify multiple opportunities for drug repurposing: Primary screen for U-2 OS cells (AID 1347096). Note: nearly all actives have a fitted effect of over 50% in size. In outline: (§3)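 Viability after 48 h compound treatment at 37C, 500-1,000 cells/well, read as ATP luminescence with CellTiter-Glo. Primary screens used 11-point (MIPE, 0.78 nM-46 µM) or 8-point (NPC, 0.59 nM-46 µM) final concentrations; follow-up screens used 11-point dilutions.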

A short description of assay [14]: qHTS of pediatric cancer cell lines to identify multiple opportunities for drug repurposing: Primary screen for LAN-5 cells (AID 1347100). In a few lines:
as §3

Assay [15] is described as follows: P-glycoprotein substrates identified in KB-3-1 adenocarcinoma cell line, qHTS therapeutic library screen (AID 1346986).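 Note: potency is for cytotoxicity meaning loss of cell viability; nearly all actives have a fitted effect of over 60% in size.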 In a few lines:
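Viability by CellTiter-Glo after 72 h compound exposure at 37 degree C, 5% CO2. Cytotoxic call: curve class -1.1 to -2.4, maximum response >50%, AC50 < 10 uM, compared across KB-3-1 and P-gp-overexpressing KB-8-5-11.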

The nature of assay [16]: P-glycoprotein substrates identified in KB-8-5-11 adenocarcinoma cell line, qHTS therapeutic library screen (AID 1346987). Note: nearly all actives have a fitted effect of over 65% in size. In outline: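 In this qHTS, P-gp-rich KB-8-5-11 cells received library compounds across a concentration range. Viability was quantified by luminescence after 72 h at 37 degree C.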
Potency is the fitted concentration of half-maximal effect.

As for `COc1cccc2c1C(=O)c1c(O)c3c(c(O)c1C2=O)C[C@@](O)(C(=O)CO)C[C@H]3O[C@H]1C[C@H](N)[C@H](O)[C@H](C)O1`, the Potency entry in [1] was “inactive”. For the same compound, the Potency is 332 nM (active) in assay [2]; 930 nM (active) in assay [3]; 935 nM (active) in assay [4]; 52.6 nM (active) in assay [5]; 235 nM (active) in assay [6]; 105 nM (active) in assay [7]. Further, the Potency was 122 nM (active) in [8]; 46.9 nM (active) in assay [9]; 1320 nM (active) in [10]; 242 nM (active) in assay [11]; 526 nM (active) in [12].

Turning to `CO[C@@H]1[C@@H](O)[C@H](O)[C@@H](n2c3c(Cl)cccc3c3c4c(c5c6cccc(Cl)c6[nH]c5c32)C(=O)NC4=O)O[C@@H]1CO`, the Potency entry in assay [1] is “inactive”. The Potency in [2] was 118 nM (active); in assay [3], 294 nM (active); in assay [4] it was 469 nM (active); in assay [5] it was 166 nM (active); in [7], 66.2 nM (active); in assay [8], 273 nM (active). Moreover, the Potency in [9] is 93.5 nM (active); in assay [13] it was 4690 nM (active); in assay [10], 296 nM (active); in assay [12], 418 nM (active); in assay [14], 118 nM (active).

With `COc1cc(C(=O)NC2CCN(C)CC2)ccc1Nc1ncc2c(n1)N(C1CCCC1)CCC(=O)N2C(C)C`, the Potency in assay [1] is 2350 nM (active); in assay [5], 2350 nM (active); in assay [6] it was 2960 nM (active); in assay [7], 1180 nM (active); in assay [8], 2430 nM (active); in assay [9] it was 662 nM (active). For the same compound, the Potency in assay [11] is 6070 nM (active); in assay [12], 3720 nM (active); in [14], 1180 nM (active). The Potency entry in assay [13] was “inactive”.

Turning to `O=C(Nc1nnc(-c2ccco2)o1)c1cc(-c2ccccc2)nc2ccccc12`, the Potency in [1] is 13200 nM (active); in [4], 14800 nM (active); in [7] it was 11800 nM (active); in assay [8], 27300 nM (active); in assay [9], 8330 nM (active); in assay [11], 30400 nM (active). Further, the Potency in assay [12] was 10500 nM (active); in [14] it was 20900 nM (active).

In the case of `CC(=O)ON=C1C(c2c(O)[nH]c3cc(Br)ccc23)=Nc2ccccc21`, the Potency is 7430 nM (active) in assay [1]; 2960 nM (active) in [5]; 11.8 nM (active) in assay [7]; 6110 nM (active) in assay [8]; 5260 nM (active) in [9]; 11800 nM (active) in assay [10]. Further, in assay [12], the Potency was 16600 nM (active).

For the compound `COc1cc(O)c2c(c1)C1OC1C[C@H](O)[C@H](O)C(=O)C=CC[C@H](C)OC2=O` (stereo not given in full), the Potency in assay [1] was 7430 nM (active); in assay [2], 11800 nM (active); in [4], 7430 nM (active); in [5], 8330 nM (active); in [6], 5900 nM (active); in [7], 2350 nM (active). The Potency in [8] was 19300 nM (active); in assay [9], 5900 nM (active); in assay [13], 18700 nM (active); in assay [10], 10500 nM (active); in assay [11], 6070 nM (active); in assay [12], 2960 nM (active). In assay [14], the Potency was 5260 nM (active).

Consider `Cc1cnc(NC(=O)Nc2cc(Br)c(C)cc2OC[C@@H]2CNCCO2)cn1`, for which the Potency in [1] is 590 nM (active); in assay [2], 6620 nM (active); in [5] it was 1180 nM (active); in assay [7] it was 166 nM (active); in assay [9], 1050 nM (active); in assay [14] it was 1870 nM (active). In [11], the Potency entry is “inactive”.

Consider `NC(=NCCCCCCN=C(N)N=C(N)Nc1ccc(Cl)cc1)N=C(N)Nc1ccc(Cl)cc1`, for which the Potency in assay [1] is 7430 nM (active); in [4], 5900 nM (active); in assay [5], 13200 nM (active); in assay [6], 2960 nM (active); in [7] it was 2090 nM (active); in assay [9] it was 26400 nM (active). The Potency in assay [10] is 18700 nM (active); in assay [11], 21500 nM (active); in assay [12] it was 5260 nM (active). The Potency result in assay [2], in assay [3] and in [13] was “inactive” throughout.

Consider `CC(C)c1cnn2c(NCc3ccccc3)cc(NCCCCCCN)nc12`, for which the Potency in [1] was 13200 nM (active); in [4], 4690 nM (active); in [5], 16600 nM (active); in [7] it was 662 nM (active); in assay [8], 24300 nM (active); in assay [9], 20900 nM (active). Moreover, the Potency in assay [10] was 23500 nM (active); in assay [12], 18700 nM (active); in assay [14], 18700 nM (active). Also, the Potency entry in assay [3] was “inactive”.

On to `CS(=O)(=O)N1CCc2c(-c3cnc(N)nc3)nc(N3CCOCC3)nc21`, for which the Potency was 820 nM (active) in assay [15]; 1300 nM (active) in [16]; 209 nM (active) in assay [5]; 935 nM (active) in assay [6]; 37.2 nM (active) in assay [7]; 235 nM (active) in assay [9]. In addition, the Potency is 935 nM (active) in assay [10], 469 nM (active) in assay [12] and 332 nM (active) in assay [14].

Consider `c1cc(CN2CCCNCCNCCCNCC2)ccc1CN1CCCNCCNCCCNCC1`, for which the Potency result in assay [16], in assay [3], in assay [4], in [5], in [6] and in assay [8] was “inactive” in each case. The Potency result in assay [9], in assay [13], in [10], in assay [12] and in assay [14] was “inactive” in each case.

Regarding `C[C@H](NC(=O)Cc1cc(F)cc(F)c1)C(=O)N[C@H](C(=O)OC(C)(C)C)c1ccccc1`, the values for the Potency in assay [16] and in assay [7] were 18700 nM (active) and 14800 nM (active), respectively. Further, the Potency result in assay [2], in assay [3], in assay [5], in assay [8], in assay [9] and in assay [13] was “inactive” in each case. For the same compound, the Potency entry in [10] and in [14] was “inactive” throughout.

Consider `CCC[C@@H](C=O)NC(=O)[C@H](CC(C)C)NC(=O)[C@H](CC(C)C)NC(=O)OCc1ccccc1` (Cbz-Leu-Leu-[Nva]-aldehyde), for which the Potency in assay [16] is 7430 nM (active); in assay [2], 3320 nM (active); in assay [3] it was 3700 nM (active); in [4] it was 935 nM (active); in [5], 296 nM (active); in [6], 590 nM (active). In addition, the Potency in assay [7] is 105 nM (active); in assay [8], 1220 nM (active); in assay [9], 372 nM (active); in [13], 2350 nM (active); in assay [10] it was 1180 nM (active); in [11], 1360 nM (active). The Potency is 469 nM (active) in [12] and 935 nM (active) in assay [14].
